Screening results as filed in PubChem.
Cruzain noTriton: cruzain (T. cruzi) inhibition without detergent | purified cruzain, Z-FR-AMC fluorescence, no detergent | Potency, µM, for the others: max response, negative = inhibition, actives largely listed as inhibitors | 200,000 compounds, 2.3% hits | AID 1476;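 note: plate controls were enzyme without inhibitor for no effect and buffer without enzyme for full effect; nearly all actives have a fitted effect of over 40% in size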
Target sequence (P25779 123-467 limits assumed): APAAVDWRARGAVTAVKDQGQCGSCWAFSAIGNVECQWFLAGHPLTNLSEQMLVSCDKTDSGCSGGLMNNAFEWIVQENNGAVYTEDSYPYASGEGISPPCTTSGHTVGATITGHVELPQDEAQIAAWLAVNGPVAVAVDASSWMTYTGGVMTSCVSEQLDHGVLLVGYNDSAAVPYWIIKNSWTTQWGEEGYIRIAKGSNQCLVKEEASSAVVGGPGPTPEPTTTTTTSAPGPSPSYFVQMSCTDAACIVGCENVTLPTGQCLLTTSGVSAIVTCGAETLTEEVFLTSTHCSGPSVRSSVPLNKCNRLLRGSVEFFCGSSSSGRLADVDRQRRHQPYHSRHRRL
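Detergent-free condition (0.00005% Triton X-100) in acetate buffer pH 5.5 with DTT. 1.5 nM enzyme and compound were pre-mixed 15 min, then 2 uM Z-FR-AMC substrate added; reaction progress from fluorescence change between first and third reads (60 s).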
Cruzain Triton: blocks cruzain activity in presence of Triton detergent; P25779; purified cruzain, Z-FR-AMC fluorescence, 0.01% Triton; Potency, µM, for inactives: max response, negative = inhibition, actives largely listed as inhibitors; 200,000 compounds, 0.43% hits; AID 1478;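 note: plate controls were neutral wells for no effect and buffer without enzyme for full effect; nearly all actives have a fitted effect of over 40% in size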
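In this qHTS format, compounds are incubated with 1.5 nM cruzain for 15 min at room temperature before 2 uM Z-FR-AMC is added. Release of AMC is followed at 360/450 nm, and progress is taken as the 60 s fluorescence difference.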
Active calls of the source: *; ? = inconclusive; ! = a repeat was not active. Hits are enriched below; roughly 2.6% of the tested compounds scored in any of these assays. Calls come from the whole dose curve; as a rule, active = well fitted curve in the direction sought with a large enough effect; inconclusive = small, poorly fitted or top-dose-only effect, or another doubt; inactive = no such curve, though single readings can be large; an effect the other way counts as inactive or inconclusive. Potency is the fitted concentration of half-maximal effect.

SMILES	Cruzain noTriton	Cruzain Triton
COc1cc(C2c3c(oc4ccccc4c3=O)C(=O)N2c2ccccn2)cc(OC)c1OC (stereo unspecified)	4.9%	1.0%
CN(C)c1ccc(N=Nc2ccccc2)cc1	-12.6%	-8.1%
CC(C)(C)C(=O)NCCCc1ccccc1	6.6%	3.1%
CCOc1ccc(S(=O)(=O)c2c(C(=O)c3ccccc3)cnc3cc4c(cc23)OCCO4)cc1	31.6µM*	-6.2%
CC1=Nc2cccc3cccc(c23)N1	-16.1%	-2.3%
CC(C)n1c(=NC(=O)c2ccco2)c(C#N)cc2c(=O)n3ccccc3cc21	?	-12.8%
COC(=O)Cn1c(=NC(=O)c2ccc([N+](=O)[O-])s2)sc2cc(Br)ccc21	10µM*	-4.2%
O=C(N=Nc1c(O)n(Cc2ccccc2)c2ccccc12)c1cc2ccccc2cc1O	7.94µM*	-7.9%
C=CCSc1nnc(NC(=O)COc2ccc3ccccc3c2)s1	12.6µM*	4.3%
CCOC(=O)C1CCN(C(=O)Cc2ccc(OC)c(OC)c2)CC1	12.4%	5.6%
C/C(=N/NC(=O)c1cc(-c2cccc([N+](=O)[O-])c2)n[nH]1)c1ccc(Cl)cc1	6.31µM*	0.0%
COc1ccc(OCCOCCN2CCOCC2)cc1	-9.9%	2.6%
COc1cc2c(cc1OC)C(COc1ccc(F)cc1)N(C(=O)C(C)C)CC2 (stereo unspecified)	15.6%	0.7%
COc1ccc(C2C(C#N)=C(N)N(c3ccccc3)C3=C2C(=O)CCC3)cc1Cn1cc([N+](=O)[O-])cn1 (stereo unspecified)	20µM*	-0.8%
Cc1cc(=O)n(Cc2ccccc2Cl)c2c1c(C)nn2-c1ccccc1	-15.3%	-0.8%
COc1ccc(CNC(=O)CCCn2nc(C)c3sc4ccccc4c3c2=O)cc1OC	-22.3%	-4.8%
O=C(/C=C/c1ccccc1)NC(=S)Nc1ccc2c3c(cccc13)CC2	12.6µM*	-6.1%
CCc1ccccc1NC(=O)Cn1nnc(C(=O)Nc2ccc(OC)c(OC)c2)c1N	13.8%	-0.2%
N#C/C(=C\Nc1ccc2c(c1)OCCO2)c1nc(-c2ccccc2)cs1	?	-3.3%
N#C/C(=C\c1ccc(-c2ccc(F)cc2F)o1)c1nc2ccccc2[nH]1	12.6µM*	-5.2%
COc1cc(NC(=O)CN2CCN(c3ccccc3F)CC2)c(C)cc1[N+](=O)[O-]	25.1µM*	2.1%
CCc1ccccc1Nc1sc(C(=O)c2ccccc2)c(N)c1S(=O)(=O)c1ccccc1	6.31µM*	-4.1%
CCc1ccccc1Nc1sc(C(=O)c2cccc(OC)c2)c(N)c1S(=O)(=O)c1ccccc1	7.94µM*	-5.0%
COc1ccc(C(=O)c2c(N)c(-c3nc(-c4ccc5c(c4)OCO5)cs3)c3ccccn23)cc1	?	-4.0%
Cc1ccc(NC(=O)c2nc(S(C)(=O)=O)ncc2N(Cc2ccco2)Cc2ccccc2F)c(C)c1	1.4%	-3.4%
SMILES	Cruzain noTriton	Cruzain Triton
CN(C)S(=O)(=O)c1ccc(-c2cn3ccccc3n2)cc1	-6.8%	-10.7%
Cc1ccc(-c2nc(CCNC(=O)C(=O)Nc3ccc(C)cc3C)cs2)cc1	-3.1%	-2.2%
CCn1cc(C(=O)N2CCN(c3ccccc3)CC2)c(=O)c2cc(S(=O)(=O)N3CCOCC3)ccc21	30.0%	-6.8%
CCOC(=O)c1oc2ccc(S(=O)(=O)n3nc(-c4ccc(Cl)cc4)cc3N)cc2c1C	12.6µM*	1.9%
Cc1cc(NC(=O)CSc2ccc(-c3nc4cc(C)c(C)cc4[nH]3)cn2)no1	?	2.3%
O=c1oc2ccccc2cc1-c1csc(Nc2nc3ccc(F)cc3s2)n1	5.9%	-5.8%
COc1ccccc1-c1nnc(SCC(=O)NCc2c(C)c(Cl)cc(C(C)C)c2O)o1	?	-2.3%
CCCCn1c(CCCNC(=O)c2cccc(C)c2)nc2ccccc21	-0.8%	1.4%
Cc1nc(SCC(=O)Nc2ccc3c(c2)OCO3)c(C#N)c2c1CCCC2	-9.1%	-0.5%
O=C(Nc1ncccc1O)c1cccc(S(=O)(=O)N2CCc3ccccc32)c1	-6.2%	-2.9%
COc1cc(OC)c(NC(=O)c2nnn(Cc3ccc(C)cc3)c2N)cc1Cl	-18.7%	-3.3%
CCOc1cccc(NC(=O)CSc2nc(C)c3c(c2C#N)CCCC3)c1	7.94µM*	4.3%
Cc1ccc2c(c1)N(C(=O)c1ccco1)C(C)(C)c1ssc(=S)c1-2	31.6µM*	-2.1%
COc1ccc(OCc2nnc(SCC(=O)N3c4ccccc4Sc4ccc(Cl)cc43)o2)cc1	?	7.9%
COc1cccc(NC(=O)CSc2nc3ccccc3cc2Cc2ccccc2)c1	?	1.5%
COc1ccccc1C(=O)NCC(=O)OCC(=O)c1ccc2c(c1)-c1ccccc1C2	10µM*	?
Cc1ccc(Cl)cc1N1CCN(C(c2ccc(F)cc2)c2nnc(-c3ccccc3)o2)CC1 (stereo unspecified)	6.31µM*	-0.6%
COc1ccc(-c2csc(-c3c(N)c(C(=O)c4ccccc4)n4ccccc34)n2)cc1	?	1.6%
CCOC(=O)C(Cc1ccc(O)cc1)NC(=O)CNC(=O)C(CC(C)C)NC(=O)OC(C)(C)C (stereo unspecified)	10µM*	12.6µM*
CC1Cc2ccccc2N1C(=O)CSc1ccccc1 (stereo unspecified)	-7.2%	-1.2%
Cc1ccc2nc(SCC(=O)Nc3ccc(C)c([N+](=O)[O-])c3)[nH]c2c1	-0.8%	-25.7%
COc1ccc(NC(=O)c2ccc3oc(=O)c(S(=O)(=O)c4ccc(F)cc4)cc3c2)cc1OC	1.4%	-0.5%
O=C(NCCc1ccccc1)c1nn(-c2ccccc2Cl)nc1CO	-3.8%	-2.0%
O=C(CN1CCN(c2ccccc2)CC1)Nc1nnc(-c2ccccc2)s1	-4.1%	-3.9%
Cc1cc(C=O)c(C)n1-c1cc(C(F)(F)F)ccc1N1CCOCC1	?	4.8%
SMILES	Cruzain noTriton	Cruzain Triton
CC(=O)c1cc(-c2ccccc2)n(CC(=O)Nc2ccc(C)cc2C)c1C	-9.3%	0.7%
Nn1c(-c2cccc(Br)c2)n[nH]c1=S	3.2%	-1.8%
O=S1(=O)N=C(SCCO)c2ccccc21	7.4%	-0.9%
COc1cccc(C2=Nc3cccc4cccc(c34)N2)c1	15.8µM*	-7.3%
CCCCn1c(CCNC(=O)c2ccc(F)cc2)nc2ccccc21	9.2%	7.08µM*
CCC(C)(C)C1CCC(=NNS(=O)(=O)c2ccc(C)c([N+](=O)[O-])c2)CC1 (stereo unspecified)	-11.0%	-1.3%
N#C/C(=C(/O)CSc1ccccc1C(=O)O)c1nc2ccccc2s1	-3.1%	4.1%
C/C(=N\NC(=O)c1ccc(CN(C)S(=O)(=O)c2ccc(C)cc2)cc1)c1ccc(OC(F)F)cc1	3.5%	-2.1%
CCOc1ccccc1C(=O)NCC(=O)OCC(=O)c1ccc2c(c1)OCCO2	?	25.1µM*
O=c1[nH]c(-c2ccc(Cl)cc2)nc2c1cnn2-c1ccccc1	25.1µM*	4.7%
O=c1oc2ccccc2cc1-c1nc(-c2cccc(Cl)c2)cs1	-1.3%	-0.3%
COc1ccccc1NC(=O)/C(C#N)=C/c1cc([N+](=O)[O-])ccc1N1CCCC1	?	-4.6%
CC(C)(C)C(=O)NCCc1nc2ccccc2n1CCCCOc1ccccc1	3.3%	-4.1%
C[C@@H](C(=O)Nc1ccc2ccccc2c1)[C@@H]1C[C@@]1(C)[C@@H](NC(=O)OCc1ccccc1)c1ccccc1	?	3.2%
O=C(CNC(=O)c1ccc(Cl)cc1)OCC(=O)c1ccc2c(c1)OCCO2	10µM*	8.91µM*
COc1ccc(-n2c(Cc3cccn3C)nnc2SCC(=O)Nc2nccs2)cc1	20.5%	-0.8%
Cc1cc(C)c(C)c(S(=O)(=O)N2CCN(Cc3nc4ccccc4[nH]3)CC2)c1C	1.7%	0.8%
CN(C)c1ccc(NC(=O)c2sc(SCC(=O)Nc3nccs3)nc2N)cc1	?	-7.1%
Cc1cccc2c1N(C(=O)c1ccco1)C(C)(C)c1ssc(=S)c1-2	-12.2%	4.8%
Cc1ccc(S(=O)(=O)c2cn(CC(=O)Nc3ccccc3)c3cc4c(cc3c2=O)OCO4)cc1	1µM*	-2.5%
COc1ccc(OC)c(/C=N/NC(=O)CC2C(=O)NN=C2C)c1 (stereo unspecified)	31.6µM*	-27.6%
